Source: PubChem BioAssay AID1159580 (chemical genetic matrix, 2015)
Screen size: about 5,500 compounds; about 2,000 (36%) were called active. About 18% were inconclusive and are not listed. No stated cut-off is given here; in the data, active means normalized growth mostly below about 0.91 (no sharp cut-off); inconclusive means no clear call, values can overlap the other calls; inactive means mostly above about 0.92. The list shows a part of the results.

Test: chemical genetic growth profiling, strain panel (AID 1159580);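 further: tested at 20 µM; growth read once vehicle control cultures reached saturation at 30 °C; 1 = growth at the plate median or of vehicle wells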
Details: S. cerevisiae deletion strains, growth OD

Measured: normalized growth

O=c1cc(-c2cccc(O)c2)oc2ccc(O)cc12
active: locus YDR137W, strain rgp1, stronger effect = lower value 0.778 | locus YLR221C, strain rsa3, stronger effect = lower value 0.894 | locus YLR262C, strain YPT6 (second series), stronger effect = lower value 0.804 | locus YPL106C, strain sse1, stronger effect = lower value 0.827
inactive: locus YAL021C, strain ccr4, stronger effect = lower value 0.959 | locus YAL026C, strain drs2, stronger effect = lower value 0.946 | locus YAL030W, strain snc1, stronger effect = lower value 0.957 | locus YBL061C, strain skt5, stronger effect = lower value 0.952 | locus YBR009C, strain hhf1, stronger effect = lower value 0.934 | locus YBR023C, strain chs3, stronger effect = lower value 0.947 | locus YBR171W, strain sec66, stronger effect = lower value 0.956 | locus YBR231C, strain swc5, stronger effect = lower value 0.939 | locus YBR279W, strain paf1, stronger effect = lower value 0.962 | locus YCL011C, strain gbp2, stronger effect = lower value 0.933 | locus YCL016C, strain dcc1, stronger effect = lower value 0.952 | locus YCL061C, strain MRC1, stronger effect = lower value 0.949 | locus YCL069W, strain vba3, stronger effect = lower value 0.969 | locus YCR088W, strain abp1, stronger effect = lower value 0.962 | locus YDL005C, strain med2, stronger effect = lower value 0.951 | locus YDL040C, strain nat1, stronger effect = lower value 0.971 | locus YDR001C, strain nth1, stronger effect = lower value 0.943 | locus YDR069C, strain doa4, stronger effect = lower value 0.946 | locus YDR159W, strain sac3, stronger effect = lower value 0.975 | locus YDR195W, strain ref2 1.06 | locus YDR297W, strain sur2, stronger effect = lower value 0.953 | locus YDR334W, strain swr1, stronger effect = lower value 0.924 | locus YDR335W, strain msn5, stronger effect = lower value 0.938 | locus YDR392W, strain spt3, stronger effect = lower value 0.873 | locus YEL003W, strain gim4, stronger effect = lower value 0.943 | locus YEL037C, strain rad23, stronger effect = lower value 0.964 | locus YEL061C, strain CIN8 (second series), stronger effect = lower value 0.951 | locus YER015W, strain faa2, stronger effect = lower value 0.936 | locus YER016W, strain bim1, stronger effect = lower value 0.944 | locus YER111C, strain swi4, stronger effect = lower value 0.956 | locus YER155C, strain BEM2 (second series), stronger effect = lower value 0.925 | locus YFR010W, strain ubp6, stronger effect = lower value 0.962 | locus YGL167C, strain pmr1, stronger effect = lower value 0.942 | locus YGL173C, strain kem1, stronger effect = lower value 0.941 | locus YGL227W, strain vid30, stronger effect = lower value 0.953 | locus YGL240W, strain doc1, stronger effect = lower value 0.91 | locus YGL253W, strain hxk2, stronger effect = lower value 0.952 | locus YHR013C, strain ard1, stronger effect = lower value 0.953 | locus YHR027C, strain rpn1, stronger effect = lower value 0.955 | locus YHR142W, strain chs7, stronger effect = lower value 0.885 | locus YJL092W, strain hpr5, stronger effect = lower value 0.953 | locus YJL095W, strain BCK1 (second series), stronger effect = lower value 0.942 | locus YJL115W, strain asf1, stronger effect = lower value 0.947 | locus YJL129C, strain trk1, stronger effect = lower value 0.903 | locus YJL154C, strain vps35, stronger effect = lower value 0.962 | locus YJL164C, strain tpk1, stronger effect = lower value 0.947 | locus YJL166W, strain qcr8, stronger effect = lower value 0.95 | locus YJL187C, strain SWE1, stronger effect = lower value 0.936 | locus YKL160W, strain elf1, stronger effect = lower value 0.936 | locus YKR026C, strain gcn3, stronger effect = lower value 0.948 | locus YKR091W, strain srl3, stronger effect = lower value 0.952 | locus YLL001W, strain dnm1, stronger effect = lower value 0.945 | locus YLL026W, stronger effect = lower value 0.947 | locus YLL041C, strain sdh2, stronger effect = lower value 0.951 | locus YLR027C, strain aat2, stronger effect = lower value 0.938 | locus YLR258W, strain gsy2, stronger effect = lower value 0.939 | locus YLR320W, strain mms22, stronger effect = lower value 0.923 | locus YLR342W, strain FKS1, stronger effect = lower value 0.983 | locus YLR357W, strain rsc2, stronger effect = lower value 0.906 | locus YLR370C, strain arc18, stronger effect = lower value 0.933 | locus YLR384C, strain iki3, stronger effect = lower value 0.951 | locus YML120C, strain ndi1, stronger effect = lower value 0.952 | locus YMR058W, strain fet3, stronger effect = lower value 0.942 | locus YMR125W, strain sto1, stronger effect = lower value 0.959 | locus YMR129W, stronger effect = lower value 0.983 | locus YMR205C, strain PFK2, stronger effect = lower value 0.944 | locus YMR231W, strain pep5, stronger effect = lower value 0.958 | locus YNL071W, strain lat1, stronger effect = lower value 0.958 | locus YNL209W, strain ssb2, stronger effect = lower value 0.945 | locus YNL248C, strain rpa49, stronger effect = lower value 0.931 | locus YNL322C, strain KRE1 (second series), stronger effect = lower value 0.958 | locus YNR049C, strain mso1, stronger effect = lower value 0.942 | locus YOR001W, strain rrp6, stronger effect = lower value 0.948 | locus YOR070C, strain gyp1, stronger effect = lower value 0.964 | locus YOR080W, strain dia2, stronger effect = lower value 0.93 | locus YOR083W, strain WHI5, stronger effect = lower value 0.928 | locus YOR106W, strain vam3, stronger effect = lower value 0.933 | locus YOR265W, strain rbl2, stronger effect = lower value 0.958 | locus YOR270C, strain vph1, stronger effect = lower value 0.865 | locus YOR290C, strain snf2, stronger effect = lower value 0.893 | locus YPL051W, strain arl3, stronger effect = lower value 0.92 | locus YPL078C, strain atp4, stronger effect = lower value 0.956 | locus YPL240C, strain hsp82, stronger effect = lower value 0.952
